Source: PubChem BioAssay (NCATS)
Where “and” joins values, the source holds several entries; their conditions need not be identical. Equal values may be shown once. Results filed as inconclusive are left out. More than one record can exist for a structure, and the calls need not agree. Calls of active or inactive are those of the source. Unless noted, calls follow the shape of the dose curve; as a rule, active = well fitted curve in either direction with a large enough effect (not every such curve was filed as active); inconclusive = small, poorly fitted or top-dose-only effect, or another doubt; inactive = flat fitted curve, though single readings scatter.

Legend:
[1] = AP1 Signaling Pathway (AID 357); conditions: ME-180 AP-1-bla reporter, EGF-induced, beta-lactamase ratio, 5 h;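 also: ME-180 reporter cells stimulated with EGF at its EC50 level; % is scaled to controls: 0 for no effect and ±100 for the full control effect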
Procedure, shortened: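 AP-1-bla ME-180 cells, Opti-MEM + 0.5% dialyzed FBS, plated overnight 37 °C. Cpd titration + EC50 EGF, 5 h 37 °C. CCF4 2.5 h RT; ex 405, em 460/530 ratio → %activity, AC50.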

[2] = target: Cytochrome P450 1A2 (Homo sapiens) (UniProt P05177); assay: p450-cyp1a2 (AID 410; calls by dose curve; also: potency is read from the fitted curve at half-maximal effect;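 as to activity change, negative = inhibition: -100% = full effect of reference inhibitor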); conditions: recombinant CYP1A2, luciferin-ME demethylation, luminescence; series mostly up to 57 µM
Cytochrome P450 1A2 (Homo sapiens), sequence (P05177 whole entry, looked up): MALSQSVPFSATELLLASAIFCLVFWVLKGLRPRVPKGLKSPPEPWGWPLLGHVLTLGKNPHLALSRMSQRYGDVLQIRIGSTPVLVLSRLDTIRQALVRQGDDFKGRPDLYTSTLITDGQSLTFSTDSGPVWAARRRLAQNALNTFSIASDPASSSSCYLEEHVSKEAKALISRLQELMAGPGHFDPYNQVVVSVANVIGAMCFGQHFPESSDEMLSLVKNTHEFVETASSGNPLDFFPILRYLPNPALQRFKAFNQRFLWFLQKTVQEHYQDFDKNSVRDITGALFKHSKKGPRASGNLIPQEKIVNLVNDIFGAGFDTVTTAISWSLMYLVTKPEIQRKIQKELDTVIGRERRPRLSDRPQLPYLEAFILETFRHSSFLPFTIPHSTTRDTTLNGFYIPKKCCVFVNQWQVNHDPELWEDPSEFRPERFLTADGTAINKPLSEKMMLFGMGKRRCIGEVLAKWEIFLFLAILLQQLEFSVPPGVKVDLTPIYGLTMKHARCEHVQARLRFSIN
Procedure, shortened: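 20nM CYP1A2, 100uM Luciferin-ME (=Km), 100mM KPO4; cpd 10 min RT; +NADPH regen, 60 min RT; stop/detect 20 min; luminescence. Normalized to furafylline 57 uM = full inhibition.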

[3] = Stat Signaling Pathway (AID 446); conditions: ME-180 (cervical carcinoma) SIE beta-lactamase reporter, IL-6 stimulated, 5 h;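 also: ME-180 cervical cancer cells given 40 pM IL-6 alongside compound; SIE-controlled beta-lactamase reporter measured as 460/530 nm FRET emission ratio; % is scaled to controls: 0 for no effect and ±100 for the full control effect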
Procedure, shortened: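 Overnight-plated ME-180 cells bearing a STAT Inducible Element beta-lactamase reporter; 5 h co-exposure to compound and 40 pM IL-6; values normalized to 300 pM IL-6 and 125 nM JAK inhibitor controls.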

[4] = target: Glucocorticoid receptor (Homo sapiens) (UniProt P04150); assay: GR-GFP Redistribution (AID 450;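 active = compounds whose dose series gives a full or clear partial fitted curve of increased nuclear translocation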; also: potency is read from the fitted curve at half-maximal effect); conditions: U2OS GR-GFP nuclear translocation, laser cytometry, 2 h
Glucocorticoid receptor (Homo sapiens), sequence (P04150 whole entry, looked up): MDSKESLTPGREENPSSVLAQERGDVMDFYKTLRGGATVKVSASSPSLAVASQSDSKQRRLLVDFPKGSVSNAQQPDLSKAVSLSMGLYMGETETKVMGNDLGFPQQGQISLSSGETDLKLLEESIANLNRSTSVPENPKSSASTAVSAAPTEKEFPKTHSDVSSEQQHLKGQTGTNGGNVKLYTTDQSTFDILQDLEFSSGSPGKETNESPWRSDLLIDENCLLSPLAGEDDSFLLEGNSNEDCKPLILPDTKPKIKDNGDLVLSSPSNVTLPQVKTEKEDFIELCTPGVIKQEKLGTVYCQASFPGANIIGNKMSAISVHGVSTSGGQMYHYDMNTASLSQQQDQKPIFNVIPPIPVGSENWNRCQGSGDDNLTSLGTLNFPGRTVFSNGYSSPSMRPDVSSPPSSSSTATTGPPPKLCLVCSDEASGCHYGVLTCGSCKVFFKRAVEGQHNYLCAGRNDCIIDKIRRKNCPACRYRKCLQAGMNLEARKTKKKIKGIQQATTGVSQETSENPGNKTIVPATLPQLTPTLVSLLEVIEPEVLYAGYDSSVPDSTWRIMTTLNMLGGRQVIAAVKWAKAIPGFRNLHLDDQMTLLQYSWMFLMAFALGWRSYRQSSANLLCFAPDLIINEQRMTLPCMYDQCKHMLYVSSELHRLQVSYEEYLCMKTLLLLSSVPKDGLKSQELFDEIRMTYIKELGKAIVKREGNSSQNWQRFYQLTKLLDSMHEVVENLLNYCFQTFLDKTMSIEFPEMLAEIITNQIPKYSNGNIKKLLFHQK

[5] = NFAT Signaling Pathway (AID 444); conditions: Jurkat NFAT-bla M1, carbachol, beta-lactamase ratio, 5 h;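 also: carbachol stimulus at about its EC50 of 1 µM final; % is scaled to controls: 0 for no effect and ±100 for the full control effect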
Procedure, shortened: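 Jurkat cells with NFAT-driven β-lactamase reporter and co-expressed M1 receptor, stimulated with carbachol (final 1 uM, ~EC50), compound titration, 5 h at 37 °C. CCF4 loaded 1 h at RT; 460/530 nm ratio gave %activity and AC50.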

[6] = Cell Viability - BJ (AID 421; calls by dose curve;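 also: potency is read from the fitted curve at half-maximal effect; cells exposed to compound for 40 hours at 37 °C before readout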); conditions: BJ fibroblast viability, qHTS
Procedure, shortened: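 Quantitative HTS: ATP depletion in BJ cells after 40 hr compound exposure in complete culture medium, detected with CellTiter-Glo; AC50 from standard Hill fits.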

[7] = Cell Viability - Hek293 (AID 427;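 active = compounds whose dose-response curve shows a full or clear partial loss of cell viability, called from curve shape rather than a numeric limit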;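 also: potency is read from the fitted curve at half-maximal effect; cells exposed to compound for 40 hours at 37 °C before reading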); conditions: qHTS
Procedure, shortened: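 AC50 values derive from Hill-modelled concentration-response of ATP-based luminescence, normalized between DMSO-only and 100 uM tamoxifen controls. Cells were exposed in complete culture medium for 40 hr at 37 °C before detection.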

[8] = Cell Viability - HepG2 (AID 433; calls by dose curve;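 also: potency is read from the fitted curve at half-maximal effect; cells exposed to compound for 40 hours; potency for ATP loss meaning cytotoxicity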); conditions: qHTS
Procedure, shortened: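 ATP luminescence (CellTiter-Glo) after 40 h compound exposure, 37 °C, HepG2, 1500 cells/well, complete medium. Normalized: DMSO = basal, 100 uM tamoxifen = 100% inhibition. AC50 via standard Hill equation.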

[9] = Cell Viability - MRC5 (AID 434; calls by dose curve;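 also: potency is read from the fitted curve at half-maximal effect; cells exposed to compound for 40 hours at 37 °C; potency reflects cytotoxicity seen as loss of intracellular ATP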); conditions: MRC5 lung fibroblast viability, qHTS
Procedure, shortened: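 ATP luminescence read-out (CellTiter-Glo, 20 min RT) after 40 hr, 37 °C compound exposure of 1500 MRC5 cells/well. Data normalized to DMSO (basal) and 100 uM tamoxifen (100% inhibition); AC50 from standard Hill equation.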

[10] = Cell Viability - SK-N-SH (AID 435; calls by dose curve; also: potency is read from the fitted curve at half-maximal effect); conditions: SK-N-SH neuroblastoma cell viability qHTS
Procedure, shortened: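 CellTiter-Glo ATP luminescence, 20 min RT read; cells pre-plated 5 hr, compound 40 hr at 37 °C, 1500 cells/well, complete medium. Normalized DMSO = 0, 100 uM tamoxifen = 100% inhibition; Hill-fit AC50.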

c1ccc2sc(C3(N4CCCCC4)CCCCC3)cc2c1
inactive: activity change, negative = inhibition ([1]; at 38 µM (top of the series)) -1.54% | Potency [2] | activity, negative = inhibition ([3]; at 38 µM (top of the series)) -24.8% | Potency [4] > 46 µM

S=C(NC1CCCCC1)N1CCC(c2cnc[nH]2)CC1
inactive: activity change, negative = inhibition ([1]; at 38 µM (top of the series)) -10.5% | activity, negative = inhibition ([3]; at 38 µM (top of the series)) 6.17% | Potency [4] > 46 µM

CC[C@@H]1C(=O)OC[C@@H]1Cc1cncn1C
inactive: activity change, negative = inhibition ([1]; at 17.2 µM (top of the series)) -3.08% and 5.87% | activity, negative = inhibition ([3]; at 17.2 µM (top of the series)) 1.99% and 5.87%
active: activity change, negative = inhibition ([5]; at 17.2 µM (top of the series)) 75.4% [activator]

C#CCOC(=O)C1=CCCN(C)C1
inactive: activity change, negative = inhibition ([1]; at 38 µM (top of the series)) 16.6% | activity, negative = inhibition ([3]; at 38 µM (top of the series)) 14.7% | Potency [4] > 46 µM
active: activity change, negative = inhibition ([5]; at 38 µM (top of the series)) 44.2% [activator]

O=C(O)CC[N+](=O)[O-]
inactive: activity change, negative = inhibition ([1]; at 38 µM (top of the series)) -8.61% | Potency [2] | activity change, negative = inhibition ([5]; at 38 µM (top of the series)) 10% | activity, negative = inhibition ([3]; at 38 µM (top of the series)) 1.14% | Potency [4] > 46 µM

CNCCc1ccc(O)c(O)c1
inactive: activity change, negative = inhibition ([1]; at 38 µM (top of the series)) -12.9% | activity change, negative = inhibition ([5]; at 38 µM (top of the series)) 4.43% | activity, negative = inhibition ([3]; at 38 µM (top of the series)) -23.7% | Potency [4] > 46 µM

CC[C@@]1(O)C(=O)OCc2c1cc1n(c2=O)Cc2cc3ccccc3nc2-1
inactive: Potency [4] > 46 µM and > 20.6 µM
active: activity change, negative = inhibition ([1]; at 17.2 µM (top of the series)) -111% | activity change, negative = inhibition ([1]; at 38 µM (top of the series)) -97.5% | Potency [2] 7.94 µM and 2.51 µM and 1.58 µM | activity change, negative = inhibition ([5]; at 17.2 µM (top of the series)) -85.5% | activity change, negative = inhibition ([5]; at 38 µM (top of the series)) -97% | activity, negative = inhibition ([3]; at 17.2 µM (top of the series)) -95.6% | activity, negative = inhibition ([3]; at 38 µM (top of the series)) 42.7%

C[C@]12N[C@H](Cc3ccccc31)c1ccccc12
inactive: activity change, negative = inhibition ([1]; at 38 µM (top of the series)) -6.02% and 8.41% | Potency [2] | activity change, negative = inhibition ([5]; at 38 µM (top of the series)) -11.3% and -3.27% | activity, negative = inhibition ([3]; at 38 µM (top of the series)) 16.1% and 6.66%

CNCCc1c[nH]c2ccc(O)cc12
inactive: activity change, negative = inhibition ([1]; at 38 µM (top of the series)) 7.75% | Potency [2] | activity change, negative = inhibition ([5]; at 38 µM (top of the series)) 12.8% | activity, negative = inhibition ([3]; at 38 µM (top of the series)) -2.52% | Potency [4] > 46 µM

NCCc1c[nH]c2ccc(O)cc12
inactive: activity change, negative = inhibition ([1]; at 17.2 µM (top of the series)) 7.63% | activity change, negative = inhibition ([1]; at 38 µM (top of the series)) 7.62% | activity change, negative = inhibition ([5]; at 17.2 µM (top of the series)) -8.4% | activity change, negative = inhibition ([5]; at 38 µM (top of the series)) 4.18% | activity, negative = inhibition ([3]; at 17.2 µM (top of the series)) -0.625% | activity, negative = inhibition ([3]; at 38 µM (top of the series)) -13.2% | Potency [4] > 46 µM and > 20.6 µM
active: Potency [2] 7.94 µM and 2 µM

O=c1cccc2n1CC1CNC[C@H]2C1
inactive and 31.6 µM (active): Potency [2]
inactive: activity change, negative = inhibition ([1]; at 17.2 µM (top of the series)) -4.28% | activity change, negative = inhibition ([5]; at 17.2 µM (top of the series)) -12.9% | activity, negative = inhibition ([3]; at 17.2 µM (top of the series)) 6.88% | Potency [4] > 20.6 µM and > 46 µM

CC(C)Oc1cccnc1N(C)C1CCN(Cc2ccccc2)CC1
inactive: activity change, negative = inhibition ([1]; at 38 µM (top of the series)) 2.27% | Potency [2] | Potency [4] > 46 µM

NCc1cc(=O)[nH]o1
inactive: activity change, negative = inhibition ([1]; at 38 µM (top of the series)) 1.2% | Potency [2] | activity change, negative = inhibition ([5]; at 38 µM (top of the series)) 7.89% | activity, negative = inhibition ([3]; at 38 µM (top of the series)) -1.4% | Potency [4] > 46 µM

C[C@@H]1O[C@H](C[N+](C)(C)C)C[C@H]1O
inactive: activity change, negative = inhibition ([1]; at 38 µM (top of the series)) 15.5% | Potency [4] > 46 µM

Clc1cnc(Oc2ccc(Oc3ncc(Cl)cc3Cl)cc2)c(Cl)c1
inactive: activity change, negative = inhibition ([1]; at 38 µM (top of the series)) 8.39% | Potency [2] | activity, negative = inhibition ([3]; at 38 µM (top of the series)) 1.75% | Potency [4] > 46 µM

CCCN(CCC)[C@@H]1CCc2ccc(O)cc2C1
inactive: activity change, negative = inhibition ([1]; at 38 µM (top of the series)) 4.4% and -2.26% | Potency [2] | activity, negative = inhibition ([3]; at 38 µM (top of the series)) -20.3% and 11.5% | Potency [4] > 46 µM

CC(=O)NCCc1c[nH]c2ccccc12
active: Potency [2] 15.8 µM
inactive: activity change, negative = inhibition ([1]; at 38 µM (top of the series)) 3.76% | activity change, negative = inhibition ([5]; at 38 µM (top of the series)) 5.76% | Potency [4] > 46 µM

O=C(O)Cc1cnc[nH]1
inactive: activity change, negative = inhibition ([1]; at 38 µM (top of the series)) 10.5% | Potency [2] | activity change, negative = inhibition ([5]; at 38 µM (top of the series)) -2.43% | activity, negative = inhibition ([3]; at 38 µM (top of the series)) -3.06% | Potency [4] > 46 µM

CN(C)[C@@H]1C(=O)C(C(N)=O)=C(O)[C@@]2(O)C(=O)C3=C(O)c4c(O)cccc4[C@@](C)(O)[C@H]3[C@H](O)[C@@H]12
inactive: activity change, negative = inhibition ([1]; at 17.2 µM (top of the series)) 12.6% | Potency [6] > 92 µM | Potency [7] > 92 µM | Potency [8] > 92 µM | Potency [9] > 92 µM | Potency [10] > 92 µM | activity change, negative = inhibition ([5]; at 17.2 µM (top of the series)) 0.604% | activity, negative = inhibition ([3]; at 17.2 µM (top of the series)) 3.84%

CC1=NN=C(c2ccc(N)cc2)c2cc3c(cc2C1)OCO3
active: Potency [2] 31.6 µM
inactive: activity change, negative = inhibition ([1]; at 38 µM (top of the series)) -19.4% | activity change, negative = inhibition ([5]; at 38 µM (top of the series)) 7.54% | Potency [4] > 46 µM

COc1ccc2c(c[n+](C)c3c4cc5c(cc4ccc23)OCO5)c1OC
active: Potency [2] 10 µM
inactive: activity change, negative = inhibition ([1]; at 38 µM (top of the series)) 1.37%
